Data on 36 molecules can be found in PubChem BioAssay AID1963321 (National Center for Advancing Translational Sciences (NCATS), 2024).

Results filed as inconclusive are left out. A call without a number means that no potency is given here. Active and inactive are the calls of the source. The call rests on the fitted dose curve.

In the assay the target is cAMP-dependent protein kinase catalytic subunit alpha (Homo sapiens) (UniProt P17612). The assay is described as follows: Protein Kinase A (PKA-HiBiT) enzymatic inhibition screen - Functional assay. As to conditions: luminescence; series mostly up to 57.5 µM. The method, boiled down: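 PKA-N-HiBiT enzyme (10 nM final) with 87.5 uM ATP preincubated 30 min at room temperature with compounds. Kemptide substrate then added for 3 h; residual ATP read by Kinase-Glo Plus luminescence, H-89 as positive control.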
Background: With HiBiT, luminescence reflects the tagged protein that the partner subunit can reach.
Take `O=c1c(O)c(-c2ccc(O)c(O)c2)oc2cc(O)cc(O)c12`: the Potency result was “inactive”.
In the case of `Cc1cc(Nc2cc(N3CCN(C)CC3)nc(Sc3ccc(NC(=O)C4CC4)cc3)n2)n[nH]1` it was “inactive”; in that of `CCN(CC)CCOc1ccc(Nc2ncc3cc(-c4c(Cl)cccc4Cl)c(=O)n(C)c3n2)cc1`, “inactive”; in that of `CCOc1ccn(-c2ccc(F)cc2)c(=O)c1C(=O)Nc1ccc(Oc2ccnc(N)c2Cl)c(F)c1`, 0.0153 µM (active).
In the case of `CN1CCN(c2ccc(Nc3ncc4cc(C#N)c(=O)n(C5CCCC5)c4n3)cc2)CC1`, the Potency result was “inactive”.
For `Cn1ncc(NC(=O)c2nc(-c3c(F)cccc3F)sc2N)c1N1CC[C@@H](N)[C@H](F)CC1`, the Potency result is “inactive”.
For `CC1(C)OCCn2c1nc1c(N3CCOCC3)nc(-c3cnc(N)nc3)nc12`, the Potency entry is “inactive”.
Regarding `Cc1c(Cl)cccc1S(=O)(=O)Nc1nc(NCCc2ccccc2)nc2c1CN(Cc1ccccc1)CC2`, the Potency entry was “inactive”.
`CN(c1ncccc1CNc1nc(Nc2ccc3c(c2)CC(=O)N3)ncc1C(F)(F)F)S(C)(=O)=O`: the Potency is 24.3 µM (active).
Regarding `Cc1[nH]c(/C=C2\C(=O)Nc3ccc(S(=O)(=O)Cc4c(Cl)cccc4Cl)cc32)c(C)c1C(=O)N1CCC[C@@H]1CN1CCCC1`, the Potency result was “inactive”.
In the case of `O=C(Nc1ccc(OC(F)(F)F)cc1)c1sccc1NCc1ccnc2ccccc12` it was “inactive”.
As to `CC(C)n1nc(-c2cc3cc(O)ccc3[nH]2)c2c(N)ncnc21`, the Potency entry was “inactive”.
In the case of `Cc1cn(-c2cccc(NC(=O)c3ccc(C)c(Nc4nccc(-c5cccnc5)n4)c3)c2)cn1` it was “inactive”; in that of `CCN1/C(=C\C(C)=O)Sc2ccc(OC)cc21`, “inactive”.
`N#Cc1ccc2ncnc(NCCc3ccccc3)c2c1`: the Potency result is “inactive”.
Turning to `CNS(=O)(=O)c1ccc2c(c1)/C(=C/c1[nH]c3c(c1CCCN1CCN(C)CC1)CCCC3)C(=O)N2`, the Potency result was “inactive”.
For the molecule `CSc1cccc(Nc2ncc3cc(-c4c(Cl)cccc4Cl)c(=O)n(C)c3n2)c1`, the Potency entry was “inactive”.
As to `CCCS(=O)(=O)Nc1ccc(F)c(C(=O)c2c[nH]c3ncc(Cl)cc23)c1F`, the Potency result is “inactive”.
For `CCN1C(=O)CNc2ncc(-c3ccc(-c4ncn[nH]4)nc3C)nc21`, the Potency result is “inactive”.
With `COc1cc2ncnc(-n3nc(-c4ccccn4)nc3N)c2cc1OC`, the Potency result is “inactive”.
As for `COc1cc2c(cc1OC)-c1[nH]nc(Nc3cccc(F)c3)c1C2`, the Potency entry is “inactive”.
In the case of `CNC(=O)c1ccccc1Nc1nc(Nc2ccc(N3CCOCC3)cc2OC)ncc1Cl` it was “inactive”.
For the molecule `COc1cc2c(Oc3ccc(NC(=O)C4(C(=O)Nc5ccc(F)cc5)CC4)cc3F)ccnc2cc1OCCCN1CCOCC1`, the Potency result was “inactive”.
On to `O=C(NOCC(O)CO)c1cc(Br)c(F)c(F)c1Nc1ccc(I)cc1F` (stereo unspecified), for which the Potency result was “inactive”.
Regarding `CCCCCCCCCCCCc1ccc(S(=O)(=O)Nc2nncs2)cc1`, the Potency result is “inactive”.
In the case of `O=C(NCCO)c1cccc(-c2cc(Nc3ccc(OC(F)(F)F)cc3)ncn2)c1` it was “inactive”.
Regarding `COc1cc2ncnc(Oc3cccc(NC(=O)Nc4cc(C(C)(C)C(F)(F)F)on4)c3)c2cc1OC`, the Potency result was “inactive”.
Consider `C=CC(=O)Nc1cc2c(Nc3ccc(F)c(Cl)c3)ncnc2cc1OCCCN1CCOCC1`, for which the Potency result was “inactive”.
With `CCCCNc1ncc2c(-c3ccc(S(=O)(=O)N4CCOCC4)cc3)nn(C3CCC(O)CC3)c2n1` (stereo unspecified) the entry was “inactive”.
In the case of `Cc1cccc(C)c1-n1c(=O)c2cnc(Nc3ccc(N4CCN(C)CC4)cc3)nc2n2c3ccccc3nc12`, the Potency entry is “inactive”.
With `Oc1ccc(-c2ccc(-c3cc(Nc4cccc(CNC5CC5)c4)n[nH]3)cc2)c(O)c1`, the Potency result is “inactive”.
Take `Nc1nc(Nc2ccc(S(N)(=O)=O)cc2)n(C(=S)Nc2c(F)cccc2F)n1`: the Potency entry was “inactive”.
As to `O=C(NC1CCNCC1)c1[nH]ncc1NC(=O)c1c(Cl)cccc1Cl`, the Potency entry was “inactive”.
On to `COc1cc(N2CCC(N3CCN(C)CC3)CC2)ccc1Nc1ncc(Cl)c(Nc2ccccc2P(C)(C)=O)n1`, for which the Potency result is “inactive”.
For the molecule `C[C@@H]1CCNC(=O)c2cc3ccc(C(=O)Nc4nc5ccccc5n4CCCN(C)C)cc3n21`, the Potency entry is “inactive”.
As to `CC[C@@](C)(Nc1ccnc(-c2c[nH]c3ncccc23)n1)C(=O)NCC(F)(F)F`, the Potency entry is “inactive”.
